RBX1-CUL1 inh: blocks human RBX1-Cullin-1 di-ubiquitin formation; P62877+Q13616; in vitro K48 di-Ub FRET, acceptor:donor ratio, 45 min; inhibition, % at 10 µM; 140,000 tested, 0.6% active; AID 1347404; in the data active = inhibition above about 25%
Target sequence (P62877 whole entry, looked up): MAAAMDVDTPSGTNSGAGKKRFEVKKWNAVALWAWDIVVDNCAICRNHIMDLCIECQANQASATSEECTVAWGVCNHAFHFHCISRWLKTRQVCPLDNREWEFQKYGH
Target sequence (Q13616 whole entry, looked up): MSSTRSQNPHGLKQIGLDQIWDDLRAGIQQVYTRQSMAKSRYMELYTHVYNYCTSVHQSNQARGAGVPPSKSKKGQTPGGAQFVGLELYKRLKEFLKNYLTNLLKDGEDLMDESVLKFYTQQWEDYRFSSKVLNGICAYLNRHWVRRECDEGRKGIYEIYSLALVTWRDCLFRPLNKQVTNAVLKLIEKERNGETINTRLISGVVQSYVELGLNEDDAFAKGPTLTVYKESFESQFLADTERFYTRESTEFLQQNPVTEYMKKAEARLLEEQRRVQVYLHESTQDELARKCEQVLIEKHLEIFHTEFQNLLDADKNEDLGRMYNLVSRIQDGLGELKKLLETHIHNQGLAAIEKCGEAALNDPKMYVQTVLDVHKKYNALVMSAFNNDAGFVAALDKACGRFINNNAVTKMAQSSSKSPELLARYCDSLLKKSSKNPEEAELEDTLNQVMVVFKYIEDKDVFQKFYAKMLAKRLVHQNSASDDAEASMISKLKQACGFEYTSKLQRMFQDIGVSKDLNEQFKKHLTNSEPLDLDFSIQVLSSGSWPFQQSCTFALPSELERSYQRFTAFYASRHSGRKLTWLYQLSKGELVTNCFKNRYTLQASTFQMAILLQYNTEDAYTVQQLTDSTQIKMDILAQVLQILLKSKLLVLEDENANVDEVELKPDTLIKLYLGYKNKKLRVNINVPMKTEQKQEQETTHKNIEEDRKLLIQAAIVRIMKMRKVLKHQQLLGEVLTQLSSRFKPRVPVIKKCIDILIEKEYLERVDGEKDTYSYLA
A number is an active result; n = inactive. This excerpt belongs to a sample that is enriched for hits.

SMILES | RBX1-CUL1 inh
CC1=NN(c2ccc(S(N)(=O)=O)cc2)C(=O)/C1=C\c1ccc(N(C)C)cc1 | n
Cc1ccc(S(=O)(=O)N(c2ccc3nc[nH]c3c2)S(=O)(=O)c2ccc(C)cc2)cc1 | n
COc1ccc(-c2cc(=O)[nH]c(N3CCN(C)CC3)n2)cc1OC | n
CCCN1C(=O)C2(OCCCO2)c2ccccc21 | n
Cc1cccc(/C=C2/SC(=O)N(Cc3ccccc3C#N)C2=O)n1 | n
Cc1nc(N2CCc3ccccc32)nc2c1C(=O)CC(C)(C)C2 | n
CCOC(=O)NC(=O)c1cc2cc(Br)ccc2oc1=O | n
CCOc1cc(C2C(C(=O)c3cc4ccccc4o3)C(=O)C(=O)N2c2nnc(SCc3ccccc3)s2)ccc1O (stereo not given) | 65
Cc1ccc(N2NC(=O)/C(=C/c3cc(Cl)ccc3O)C2=O)cc1C | n
COc1cc(C=C2C(=O)c3ccccc3C2=O)cc(Br)c1OCC(=O)O | 76
Cc1ccc(N=Cc2cc3c(cc2O)OC(=N)C(C#N)C3c2cccc(F)c2)c(C)c1 (stereo not given) | n
N#Cc1ccccc1NC(=O)c1ccc(-c2ccccc2C(F)(F)F)o1 | n
COCc1cc(=O)[nH]c(-c2cccc(CN(C)Cc3csc(C)n3)c2)n1 | n
CC(C)C(NC(=O)c1ccccc1)C(=O)OCC(=O)c1ccc(Cl)cc1 (stereo not given) | n
Nc1nc(-c2ccccc2)c(Cl)nc1-c1ccccc1 | n
O=C(CSc1ncnc2sc3c(c12)CCCC3)NNC(=O)c1ccc(Br)cc1 | n
COc1c(I)cc(I)cc1/C=C1/C(=O)NN(c2ccc(Br)cc2)C1=O | 44
Cc1ccc(CN2C(=O)S/C(=C\c3ccc(-c4ccc(C(=O)O)c(Cl)c4)o3)C2=O)cc1 | 69
O=C1NN(c2ccc(Cl)c(Cl)c2)C(=O)/C1=C/c1cccc([N+](=O)[O-])c1 | n
Cc1ccc2nc(-c3cnc(N(C)C)nc3)cc(C(=O)N3CCOCC3)c2c1 | n
Cc1ccc(NCN2C(=O)S/C(=C/c3ccc(C)o3)C2=O)cc1 | n
COc1ccc2ccccc2c1C1NC(=S)N=C(C)C1C(=O)Nc1ccccc1C (stereo not given) | n
Cc1cccc(C)c1NS(=O)(=O)c1ccc2c(c1)[C@H]1C=CC[C@H]1[C@@H](c1ccc(Cl)cc1)N2 | n
CCOc1cc(/C=C2\N=C(c3ccccc3)OC2=O)ccc1OCc1ccc(Cl)cc1 | n
COc1cc(CNc2ccc(O)cc2)cc(Cl)c1OCc1ccc(Cl)cc1 | n
SMILES | RBX1-CUL1 inh
Cc1c(C(=O)O)c2c(n1Cc1ccccc1)C(=O)c1ccc(Br)cc1-2 | n
CCN=C1CC=C(Br)C=C(C(=O)/C=C/c2ccc(N(C)C)cc2)C1=O | n
CCOC(=O)c1cccc(-n2c(C)cc(/C=C3\C(=O)NC(=O)N(c4ccc(C)c(C)c4)C3=O)c2C)c1 | n
Cc1ccc(C(=O)c2coc3c2C(=O)C(=O)C(Br)=C3)cc1 | 95.7
CCOC(=O)C1=C(C)N=c2s/c(=C/c3ccccc3O)c(=O)n2C1c1ccc2c(c1)OCO2 (stereo not given) | n
O=C(CCN1C(=O)c2ccccc2C1=O)Nc1nc(-c2ccc(S(=O)(=O)N3CCCCCC3)cc2)cs1 | n
COc1ccc(-c2cc(=O)n3[nH]c(C(F)(F)F)nc3n2)cc1OC | n
COc1ccc(C(=O)c2cc(C)ccc2OC)cc1 | n
O=C(N/N=C/c1cccc(O)c1O)c1ccc(Cl)cc1Cl | n
CCNc1oc(-c2cccs2)nc1S(=O)(=O)c1ccc(Cl)cc1 | n
CC(C)(C)CN1CCCC2(CCN(C(=O)c3cscn3)C2)C1=O (stereo not given) | n
C#CCNC(=O)C[n+]1c2ccccc2n2nc3c(cc21)c1cccc2cccc3c21 | n
N#CC1C(=N)Oc2cc(O)c(C=Nc3ccc(Cl)c(Cl)c3)cc2C1c1cccc(I)c1 (stereo not given) | n
O=[N+]([O-])c1cc(C=Nc2c(Cl)cc(Cl)c(N=Cc3cc([N+](=O)[O-])c(O)cc3O)c2Cl)c(O)cc1O | 107.6
CC(=O)C(C(C)=O)=C1SCC(C)S1 (stereo not given) | n
CCOc1cc[n+](CC)c(-c2ccccc2)n1 | n
COc1cc(CNc2ccc(N3CCCC3)cc2)cc(Cl)c1OC | n
CCN=C1CC=CC=C(C(=O)/C=C/c2ccc(CC)cc2)C1=O | n
CN1CCN(S(=O)(=O)Cc2cccc(Cl)c2)CC1 | n
CCOc1cc(/C=C2\C(=O)N(c3ccc(C(=O)O)cc3)N=C2C(F)(F)F)cc(Br)c1O | 62
COc1nc(Cl)cn(-c2ccc(C)cc2)c1=O | n
CCc1noc(CCNC(=O)c2ccc(C3CCCN3C(C)C)s2)n1 (stereo not given) | n
CCn1cc(NC(=O)Cn2cc(-c3cnn4cccnc34)cn2)nn1 | n
COc1ccc(/C=C2\SC(=Nc3cccc(Cl)c3C)NC2=O)c(OC)c1 | n
O=C(O)c1ccc(-c2ccc(/C=C3\SC(=O)N(CC(=O)N4CCOCC4)C3=O)o2)cc1Cl | n
SMILES | RBX1-CUL1 inh
Cc1cc(/C=C2/C(=O)NC(=S)N(c3cccc(F)c3)C2=O)c(C)n1-c1ccccc1 | n
Cc1oc2c(O)c(O)ccc2c(=O)c1Oc1ccc(F)cc1 | 56.3
O=C(CN1CCN(C2CCCCC2)C(=O)C1=O)Nc1ccc(Cl)cc1 | n
O=C1NN(c2ccc(Cl)cc2)C(=O)/C1=C/c1cc(Br)cc([N+](=O)[O-])c1O | 85
Cc1ccc(-n2c(C(=O)NNC(=O)c3ccco3)nc3ccccc3c2=O)cc1 | n
CCC(CC)c1nn2c(N)c(C=C3C=CC(=O)C(OC)=C3)c(=O)nc2s1 | n
CN(C)C(=O)OCCn1ccnc1 | n
O=[N+]([O-])c1ccc2[nH]c(O)c(N=Nc3ccccc3[N+](=O)[O-])c2c1 | n
CC1=NN(c2ccccc2)C(=O)/C1=C\C1=Nc2ccccc2C1 | n
N#Cc1ccc(/C=C2/SC(=Nc3ccccc3)N(Cc3ccc(C(=O)O)cc3)C2=O)cc1 | n
COCc1ccc(C(=O)Nc2ccc(-c3nc(CNC(=O)[C@@H]4C[C@H]4c4ccccc4)c(C)o3)cc2)o1 | n
CCCCCCCCN1C(=O)/C(=C\c2ccc(N(C)C)cc2)C(=O)N(CCCC)C1=O | n
Cc1cccc(-c2cc(C(=O)NCC(C)(C)CNC(=O)c3cc(-c4cccc(C)c4)nc4ccccc34)c3ccccc3n2)c1 | n
Cc1cc(N2CCOCC2)c2c(N)c(Br)cc(C)c2n1 | n
Cc1nc(-c2ccccc2)nc(C)c1OCC(=O)O | n
CC(C)Cn1cc(/C=C2\C(=O)NC(=S)N(c3ccc(F)cc3)C2=O)c2ccccc21 | n
O=C(/C=C/c1ccco1)Nc1ccc2oc(-c3cccnc3)nc2c1 | 54.0
COc1cccc(/C=C2\C(=O)N(c3ccc(S(N)(=O)=O)cc3)N=C2C)c1 | 97
CNc1cc(C)nc(-c2ccc(Br)cc2)n1 | n
CC(C)C(=O)N1CCN(Cc2cccc(F)c2)CC1 | n
Cc1ccccc1NC(=O)CN1C(=O)S/C(=C\c2ccc(-c3cc(C(=O)O)ccc3Cl)o2)C1=O | 27.6
Nc1c(C=C2C=C(Cl)C(=O)C(Cl)=C2)c(=O)nc2sc(C34CC5CC(CC(C5)C3)C4)nn12 | 76
Clc1cccc(Nc2ccc(Nc3cccc(Cl)c3)nn2)c1 | n
O=C(NC(N1CCCC1=O)(C(F)(F)F)C(F)(F)F)c1ccccc1Cl | n
O=C1c2ccccc2NC(c2ccc([N+](=O)[O-])cc2)N1c1ccc2ccccc2c1 (stereo not given) | n
SMILES | RBX1-CUL1 inh
O=C1C(=O)N(c2nnc(SCc3ccccc3F)s2)C(c2ccc(F)cc2)C1C(=O)c1cc2ccccc2o1 (stereo not given) | n
Cc1cc(/C=C2\SC(=Nc3ccccc3)NC2=O)c(C)n1-c1cc(C(=O)O)cc(C(=O)O)c1 | 69.4
CCOc1cc(/C=C2\C(=O)NN(c3ccc(C)c(C)c3)C2=O)ccc1O | n
O=C(/C=C/c1ccc(Cl)c(Cl)c1)NCCC1=CCCCC1 | n
Cc1ccc(CSc2nnc(N3C(=O)C(=O)C(C(=O)c4cc5ccccc5o4)C3c3ccc(OCc4ccccc4)cc3)s2)cc1 (stereo not given) | 47
Cc1ccccc1NC(=O)CN1C(=O)S/C(=C\c2ccc(-c3cc(C(=O)O)ccc3C)o2)C1=O | n
